Shiga toxin inh – A qHTS for Small Molecule Inhibitors of Shiga Toxin | Vero cells, Shiga toxin protein synthesis inhibition reporter | inhibition, % at 38.7 µM | actives 9.2% (n = 290,000); in the data active = inhibition mostly above about 28%, no sharp cut-off; inactive = mostly below about 43%; also: 0% is about no effect
Giardia FBPA inh – qHTS Assay for Inhibitors of Fructose-1,6-bisphosphate Aldolase from Giardia Lamblia; A8B2U2; purified Giardia FBPA; Potency, µM (doses to about 59.6 µM), inactives show at the top dose activity, negative = inhibition, actives largely listed as inhibitors; actives 0.71% (n = 290,000); AID 2451, 2010; also: potency is read from the fitted curve at half-maximal effect; % is scaled to controls: 0 for no effect and ±100 for the full control effect; nearly all actives have a fitted effect of over 55% in size
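40 nM FBPA preincubated 10 min at RT with compound (up to 57.5 uM final), then substrate plus GAPDH/TPI/NAD/arsenate coupling and diaphorase/resazurin added. Fluorescence read after 20 min at RT, 525/598 nm.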
Tb PYK inh – qHTS of Trypanosoma Brucei Inhibitors; actives 0.12% (n = 410,000); Potency, µM (doses to about 76.8 µM), for the others: top-dose activity, negative = inhibition, usual class: inhibitors; TbPYK enzyme, Kinase-Glo Plus ATP luminescence, 45 min; pyruvate kinase (Trypanosoma brucei), Q57TT1; also: potency is read from the fitted curve at half-maximal effect; % is scaled to controls: 0 for no effect and ±100 for the full control effect; nearly all actives have a fitted effect of over 50% in size
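Glycolytic pyruvate kinase of T. brucei was incubated with substrate, test compound and 130 uM ADP for 45 minutes at room temperature. Luminescent Kinase-Glo Plus signal was measured after 10 minutes.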
Sm TGR block – qHTS Assay for the Inhibitors of Schistosoma Mansoni Peroxiredoxins. purified TGR, DTNB reduction, TNB absorbance 405 nm. Potency, µM (series often up to 114 µM), for inactives: top-dose activity change, negative = inhibition, actives largely listed as inhibitors. actives 3% (n = 360,000). Schistosoma mansoni thioredoxin glutathione reductase (TGR), Q962Y6; also: potency is read from the fitted curve at half-maximal effect; % is scaled to controls: 0 for no effect and ±100 for the full control effect; nearly all actives have a fitted effect of over 60% in size
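First, TGR (20 nM dispensed) and NADPH were mixed with compound. Second, a 15 min room-temperature incubation followed. Third, further NADPH and then DTNB were added to start the reaction. Finally, TNB absorbance was monitored kinetically.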
CHX counter-1 – Cycloheximide Counterscreen for Small Molecule Inhibitors of Shiga Toxin; max response, %; actives 12% (n = 300,000); AID 2314, 2010; cell reporter, cycloheximide protein synthesis inhibition counterscreen; in the data active = max response mostly above about 13%, no sharp cut-off; inactive = mostly below about 14%; also: read at 38.3 µM for the half of the compounds with a filed dose; 0% is about no effect
LmPK inhibitor – qHTS Assay for Inhibitors of Leishmania Mexicana Pyruvate Kinase (LmPK); Q27686; purified LmPK, Kinase-Glo ATP luminescence, 1 h; Potency, µM (highest dose often 57.5 µM), for inactives: at the highest dose activity change, negative = inhibition, most hits filed as inhibitors; actives 0.37% (n = 290,000); also: potency is read from the fitted curve at half-maximal effect; % is scaled to controls: 0 for no effect and ±100 for the full control effect
Target sequence (Q27686 whole entry, looked up): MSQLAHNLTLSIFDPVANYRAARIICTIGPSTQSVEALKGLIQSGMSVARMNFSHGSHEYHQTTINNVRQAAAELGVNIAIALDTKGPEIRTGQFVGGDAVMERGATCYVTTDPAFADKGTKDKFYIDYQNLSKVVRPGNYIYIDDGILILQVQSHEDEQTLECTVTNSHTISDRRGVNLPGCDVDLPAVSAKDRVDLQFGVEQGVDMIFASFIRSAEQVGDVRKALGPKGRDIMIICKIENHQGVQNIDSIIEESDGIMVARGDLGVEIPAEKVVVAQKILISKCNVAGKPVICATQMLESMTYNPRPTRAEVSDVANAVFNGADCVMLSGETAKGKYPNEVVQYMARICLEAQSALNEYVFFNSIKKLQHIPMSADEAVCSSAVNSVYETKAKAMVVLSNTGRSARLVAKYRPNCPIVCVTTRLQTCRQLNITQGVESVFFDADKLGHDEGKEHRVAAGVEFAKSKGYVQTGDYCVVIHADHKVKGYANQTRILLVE
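Kinase-Glo luminescence read after 1 h RT reaction of 0.1 nM LmPK with 0.5 mM PEP and 0.1 mM ADP. Activity scaled between uninhibited and enzyme-free controls.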
CHX counter-2 – Cycloheximide Counterscreen for Small Molecule Inhibitors of Shiga Toxin (Confirmatory); shares compounds with Shiga toxin inh; Cycloheximide counterscreen, protein synthesis reporter, Shiga toxin assay; Potency, µM (doses to about 38.3 µM), for the others: top-dose activity (activation), hits mostly activators; actives 3% (n = 510); AID 2318, 2010; calls by dose curve; also: potency is read from the fitted curve at half-maximal effect; 0% is about no effect
Starred values were filed as active, the others as inactive; ? = inconclusive; / = no result shown; + = active, no number; [ ] = dose if it differs, or a comment. This is one part of a sample in which hits are shown more often than they occur. Unless noted, calls follow the shape of the dose curve; as a rule, active = well fitted curve in the direction sought with a large enough effect; inconclusive = small, poorly fitted or top-dose-only effect, or another doubt; inactive = no such curve, though single readings can be large; an effect the other way counts as inactive or inconclusive.

SMILES	Shiga toxin inh	Giardia FBPA inh	Tb PYK inh	Sm TGR block	CHX counter-1	LmPK inhibitor	CHX counter-2
Cc1c(Cl)cccc1NC(=O)c1ccc(NC(=O)N2CCSc3ncccc32)cc1	/	/	7%[15.4 µM]	3%	/	/	/
O=C(Cc1ccc(F)cc1)Nc1cccc2cccnc12	36*	-3%	5%	-4%	-3	2%	5%
COc1ccccc1CNc1nc2ccccc2n1CCN1CCCCC1	66*	1%	-5%	2%	10	5%	-4%
CC(=O)N1CCc2cc(S(=O)(=O)NC(CC(C)C)C(=O)Nc3ccc4c(c3)OCCO4)ccc21 (stereo not drawn)	79*	-5%	0%	2%	7	-3%	1%
Cc1ccc(C(=O)C=Cc2cccc(C)c2)cc1	/	/	-5%	/	/	/	/
Cc1ccccc1OCCCN1C(=O)C(=O)c2cccc(C)c21	28*	-28%	1%	-2%	6	0%	-1%
O=C1CN(C(=O)COC(=O)C2=COCCO2)c2ccccc2N1	-24	2%	1%	0%	-4	-2%	/
COc1ccccc1-n1cnnc1SCC(=O)Nc1ccccc1	62*	4%	3%	0%	1	1%	6%
Cc1ccc(NC(=O)c2cc(S(=O)(=O)N3CCCCC3)ccc2N2CCOCC2)cc1F	31*	14%	2%	2%	1	6%	-1%
Cc1ccc(NC(=O)C(C)N=C2NS(=O)(=O)c3ccccc32)cc1 (stereo not drawn)	35*	6%	-14%	-9%	8	6%	-2%
O=C1Cc2cc([N+](=O)[O-])ccc2N1c1c(Cl)cccc1Cl	64*	-7%	4%	-3%	-3	1%	-5%
O=C(NCCc1ccccc1)c1ccc(CSc2nc3ccncc3n2Cc2ccccc2)cc1	/	/	0%	8%	/	/	/
CC1=C(c2ccc(C(C)C)cc2)S(=O)(=O)NC1=NCCCN1CCN(c2ccccc2F)CC1	/	/	-2%	2%	/	/	/
[N-]=[N+]=Nc1nc2c(N)ncnc2n1C1OC(CO)C(O)C1O (stereo not drawn)	/	-1%	/	/	/	/	/
CC(C)NC(=O)c1ccc(OC2CSC2)cc1	29*	0%	1%	10%	-3	2%	?
C=C1CC[C@H](O)C/C1=C/C=C1\CCC[C@]2(C)[C@H]1CC[C@H]2[C@@H](C)/C=C\[C@@H](C)C(C)C	/	-9%[21.7 µM]	/	/	/	/	/
O=C(NC1CC1)c1ccc2c(c1)S(=O)(=O)c1cc(Cl)ccc1C2=O	/	/	/	-3%	/	/	/
COC(=O)C1=C(C)N(Cc2ccccc2)C(=NCc2ccco2)N[C@H]1c1ccc(Br)cc1	-5	?	/	/	-5	-8%	/
O=C(COc1ncnc2ccccc12)NCCC1=CCCCC1	41*	-1%	-12%	4%	1	-3%	-2%
Cc1ccccc1-c1nnc(SCC#N)o1	33*	0%	-4%	5%	10	4%	1%
COC(=O)c1ccc(CSCc2ccc(C(=O)OC)o2)o1	38*	-1%	2%	-9%	1	-1%	-1%
CCN(CC)C(=O)c1sc2c(c1C)c(=O)n(Cc1ccccc1)c(=O)n2CC(=O)Nc1ccc(OC)cc1	/	/	-1%[15.4 µM]	10%	/	/	/
CCOC(=O)C1CCCN(C(=O)c2cc(Nc3ccc(OC)c(OC)c3)nc3ccccc23)C1 (stereo not drawn)	38*	-7%	11%	10%	10	-1%	4%
N#Cc1ccccc1NC(=O)Nc1cccc(Cl)c1	-14	-4%	1%	-32%	-3	-2%	/
CCc1nnc(SC(CC)C(=O)Nc2cccc(OC)c2)c2cc3oc(C)cc3n12 (stereo not drawn)	/	/	2%	3%	/	/	/
SMILES	Shiga toxin inh	Giardia FBPA inh	Tb PYK inh	Sm TGR block	CHX counter-1	LmPK inhibitor	CHX counter-2
COc1ccc2nc(SCC(=O)Nc3ccc4c(c3)CCC4)[nH]c2c1	42*	-2%	2%	-1%	5	-4%	0%
COc1ccc(-n2c(-c3ccc(F)cc3)cn3c4c(=O)n(C)c(=O)n(C)c4nc23)cc1	/	/	-5%	4%	/	/	/
CCc1ccc(NC(=O)CSc2nc3nc(C)cc(C)n3n2)cc1	-3	/	1%	-10%	13	0%	/
CCC(=O)Nc1ccc(C(=O)NNC(=O)c2ccccc2)cc1	32*	0%	-2%	-6%	1	-1%	1%
CC(C)Oc1ccc(C(=O)NC(Cc2c[nH]c3ccccc23)C(=O)NN)cc1 (stereo not drawn)	37*	9%	-4%	-2%	9	4%	1%
O=C(NC1CCCCC1)c1ccc(OC2CCN(Cc3ccccn3)CC2)cc1	-14	/	-1%	0%	-2	-8%	/
CNc1ccc(/C=C(\CCC(=O)O)c2nc3ccccc3s2)cc1[N+](=O)[O-]	65*	-7%	0%	-9%	8	2%	1%
CCOC(=O)c1sc(NC(=O)CC2OC(=O)c3ccccc32)nc1C (stereo not drawn)	/	/	-4%	-11%	/	/	/
Cc1cccc(C(=O)NNC(=O)c2ccccc2)c1	+	0%	-21%	1%	8	0%	?
CC(C)C(=O)Nc1nnc(COc2ccc(Cl)cc2)s1	13	3%	-2%	9%	8	1%	/
Cc1cc(C)nc(N/N=C/c2ccco2)n1	-36	?	3%	-13%	-2	-12%	/
CC1=C(C(=O)O)N2C(=O)[C@@H](NC(=O)[C@@H](N)c3ccccc3)[C@@H]2SC1	/	-27%[21.7 µM]	/	/	/	/	/
CCn1c(SCC(=O)O)nnc1-c1ccc2[nH]c(C)c(C)c2c1	27*	5%	-15%	0%	14	2%	5%
COc1ccc(-c2csc(N3CCC(C(N)=O)CC3)n2)cc1	/	/	-28%	0%	/	/	/
Cc1ccc(Cl)cc1NC(=O)COC(=O)c1ccc(COc2ccc3c(C)cc(=O)oc3c2)cc1	39*	6%	/	-2%	-1	1%	2%
CCn1cc(C(=O)N2CCCC(C(=O)c3cccc(C(F)(F)F)c3)C2)cn1 (stereo not drawn)	/	/	6%	/	/	/	/
CC(SC(C)C(=O)NN=Cc1c[nH]c2ccccc12)C(=O)NN=Cc1c[nH]c2ccccc12 (stereo not drawn)	/	/	9%	/	/	/	/
CCOc1ccc2nc(SCC(=O)NC3CCCCC3)[nH]c2c1	44*	-8%	-8%	4%	-3	0%	-1%
CC(C)CN1CCC(=O)N([C@H](COc2ccccc2)c2ccccc2)CC1	-5	-3%	-6%	-8%	2	0%	/
